{
  "source": "paper PMC8384837",
  "about": "“Expanding the binding specificity for RNA recognition by a PUF domain”",
  "experiment_in_all_cases": "yeast three-hybrid, YBZ-1, SC-Leu-His + 0.5 mM 3-AT, 4 days",
  "settings_in_all_cases": "tags: N-Gal4 AD-HA kept; label: inside an RPR1-promoter hybrid RNA with tandem MS2 sites; ssRNA",
  "key": {"PUM1 PUF domain R8-PFH": {"molecular_target": "PUM1 PUF domain R8-PFH (Homo sapiens, UniProt Q14671 828-1176, N1122P;Y1123F;Q1126H)", "sequence (Q14671 828-1176 N1122P/Y1123F/Q1126H)": "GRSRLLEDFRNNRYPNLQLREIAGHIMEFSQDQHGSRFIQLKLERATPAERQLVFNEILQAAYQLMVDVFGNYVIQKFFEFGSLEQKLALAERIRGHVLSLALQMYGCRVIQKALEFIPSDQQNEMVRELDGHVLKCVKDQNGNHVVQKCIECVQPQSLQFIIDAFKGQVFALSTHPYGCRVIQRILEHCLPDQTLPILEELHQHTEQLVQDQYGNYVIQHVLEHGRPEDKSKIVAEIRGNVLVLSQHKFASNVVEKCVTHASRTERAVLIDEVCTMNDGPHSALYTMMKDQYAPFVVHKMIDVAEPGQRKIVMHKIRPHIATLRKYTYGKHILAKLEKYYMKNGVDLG", "summary_of_the_method": "(§1)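 Each repeat of the Pumilio-1 PUF domain was randomized at its three base-contacting residues, and these libraries were co-expressed from a centromeric plasmid with matching RNA elements in strain YBZ-1. After four days on SC-Leu (input) or SC-Leu-His + 0.5 mM 3-AT (selection), the repeat regions were PCR-amplified and Illumina-sequenced. The interaction score compares variant frequency between input and selection as a log change, computed in log2 with a pseudocount of 1 for absent variants.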"}, "PUM1 PUF domain R8-RRH": {"molecular_target": "PUM1 PUF domain R8-RRH (Homo sapiens, UniProt Q14671 828-1176, N1122R;Y1123R;Q1126H)", "sequence (Q14671 828-1176 N1122R/Y1123R/Q1126H)": "as the sequence (Q14671 828-1176 N1122P/Y1123F/Q1126H) above, with P295R, F296R counted along it", "summary_of_the_method": "as §1"}, "PUM1 PUF domain R3-PYY": {"molecular_target": "PUM1 PUF domain R3-PYY (Homo sapiens, UniProt Q14671 828-1176, C935P;R936Y;Q939Y)", "sequence (Q14671 828-1176 C935P/R936Y/Q939Y)": "as the sequence (Q14671 828-1176 N1122P/Y1123F/Q1126H) above, with C108P, R109Y, Q112Y, P295N, F296Y, H299Q counted along it", "summary_of_the_method": "as §1"}, "PUM1 PUF domain R3-GRW": {"molecular_target": "PUM1 PUF domain R3-GRW (Homo sapiens, UniProt Q14671 828-1176, C935G;Q939W)", "sequence (Q14671 828-1176 C935G/Q939W)": "as the sequence (Q14671 828-1176 N1122P/Y1123F/Q1126H) above, with C108G, Q112W, P295N, F296Y, H299Q counted along it", "summary_of_the_method": "as §1"}, "PUM1 PUF domain R5-QSR": {"molecular_target": "PUM1 PUF domain R5-QSR (Homo sapiens, UniProt Q14671 828-1176, C1007Q;R1008S;Q1011R)", "sequence (Q14671 828-1176 C1007Q/R1008S/Q1011R)": "as the sequence (Q14671 828-1176 N1122P/Y1123F/Q1126H) above, with C180Q, R181S, Q184R, P295N, F296Y, H299Q counted along it", "summary_of_the_method": "as §1"}, "PUM1 PUF domain R5-TRM": {"molecular_target": "PUM1 PUF domain R5-TRM (Homo sapiens, UniProt Q14671 828-1176, C1007T;Q1011M)", "sequence (Q14671 828-1176 C1007T/Q1011M)": "as the sequence (Q14671 828-1176 N1122P/Y1123F/Q1126H) above, with C180T, Q184M, P295N, F296Y, H299Q counted along it", "summary_of_the_method": "as §1"}, "PUM1 PUF domain R5-PMK": {"molecular_target": "PUM1 PUF domain R5-PMK (Homo sapiens, UniProt Q14671 828-1176, C1007P;R1008M;Q1011K)", "sequence (Q14671 828-1176 C1007P/R1008M/Q1011K)": "as the sequence (Q14671 828-1176 N1122P/Y1123F/Q1126H) above, with C180P, R181M, Q184K, P295N, F296Y, H299Q counted along it", "summary_of_the_method": "as §1"}, "PUM1 PUF domain R4-VNS": {"molecular_target": "PUM1 PUF domain R4-VNS (Homo sapiens, UniProt Q14671 828-1176, N971V;H972N;Q975S)", "sequence (Q14671 828-1176 N971V/H972N/Q975S)": "as the sequence (Q14671 828-1176 N1122P/Y1123F/Q1126H) above, with N144V, H145N, Q148S, P295N, F296Y, H299Q counted along it", "summary_of_the_method": "as §1"}, "PUM1 PUF domain R5-RMT": {"molecular_target": "PUM1 PUF domain R5-RMT (Homo sapiens, UniProt Q14671 828-1176, C1007R;R1008M;Q1011T)", "sequence (Q14671 828-1176 C1007R/R1008M/Q1011T)": "as the sequence (Q14671 828-1176 N1122P/Y1123F/Q1126H) above, with C180R, R181M, Q184T, P295N, F296Y, H299Q counted along it", "summary_of_the_method": "as §1"}, "PUM1 PUF domain R2-RHE": {"molecular_target": "PUM1 PUF domain R2-RHE (Homo sapiens, UniProt Q14671 828-1176, N899R;Y900H;Q903E)", "sequence (Q14671 828-1176 N899R/Y900H/Q903E)": "as the sequence (Q14671 828-1176 N1122P/Y1123F/Q1126H) above, with N72R, Y73H, Q76E, P295N, F296Y, H299Q counted along it", "summary_of_the_method": "as §1"}},
  "data": [
    {"sequence": "GGCUAGAACUAGUGGAUCCCCCGGCGCCCGGCGGCUCGAGCCCGGGUAAGCGUAAAUAGUCUGCAUGCCGCCGGGCGCCAUGCCUGCAGGUCGACUCUAGAAAACAUG", "values": [
      {"measurement": "binding signal", "setting": "PUM1 PUF domain R8-PFH", "value": "2.98 log2 enrichment (interaction score)"},
      {"measurement": "binding signal", "setting": "PUM1 PUF domain R8-RRH", "value": "2.65 log2 enrichment (interaction score)"}
    ]},
    {"sequence": "GGCUAGAACUAGUGGAUCCCCCGGCGCCCGGCGGCUCGAGCCCGGGUAAGUGUAAAUAGUCUGCAUGCCGCCGGGCGCCAUGCCUGCAGGUCGACUCUAGAAAACAUG", "values": [
      {"measurement": "binding signal", "setting": "PUM1 PUF domain R8-RRH", "value": "0.67 log2 enrichment (interaction score)"},
      {"measurement": "binding signal", "setting": "PUM1 PUF domain R3-PYY", "value": "6.39 log2 enrichment (interaction score)"},
      {"measurement": "binding signal", "setting": "PUM1 PUF domain R3-GRW", "value": "4.33 log2 enrichment (interaction score)"},
      {"measurement": "binding signal", "setting": "PUM1 PUF domain R5-QSR", "value": "1.54 log2 enrichment (interaction score)"},
      {"measurement": "binding signal", "setting": "PUM1 PUF domain R5-TRM", "value": "2.74 log2 enrichment (interaction score)"}
    ]},
    {"sequence": "GGCUAGAACUAGUGGAUCCCCCGGCGCCCGGCGGCUCGAGCCCGGGUAAGUGUUAAUAGUCUGCAUGCCGCCGGGCGCCAUGCCUGCAGGUCGACUCUAGAAAACAUG", "values": [
      {"measurement": "binding signal", "setting": "PUM1 PUF domain R5-PMK", "value": "2.73 log2 enrichment (interaction score)"}
    ]},
    {"sequence": "GGCUAGAACUAGUGGAUCCCCCGGCGCCCGGCGGCUCGAGCCCGGGUAAGUGUACAUAGUCUGCAUGCCGCCGGGCGCCAUGCCUGCAGGUCGACUCUAGAAAACAUG", "values": [
      {"measurement": "binding signal", "setting": "PUM1 PUF domain R4-VNS", "value": "1.91 log2 enrichment (interaction score)"}
    ]},
    {"sequence": "GGCUAGAACUAGUGGAUCCCCCGGCGCCCGGCGGCUCGAGCCCGGGUAAGUGUAUAUAGUCUGCAUGCCGCCGGGCGCCAUGCCUGCAGGUCGACUCUAGAAAACAUG", "values": [
      {"measurement": "binding signal", "setting": "PUM1 PUF domain R4-VNS", "value": "2.92 log2 enrichment (interaction score)"}
    ]},
    {"sequence": "GGCUAGAACUAGUGGAUCCCCCGGCGCCCGGCGGCUCGAGCCCGGGUAAGUGUAAUUAGUCUGCAUGCCGCCGGGCGCCAUGCCUGCAGGUCGACUCUAGAAAACAUG", "values": [
      {"measurement": "binding signal", "setting": "PUM1 PUF domain R3-GRW", "value": "0.31 log2 enrichment (interaction score)"}
    ]},
    {"sequence": "GGCUAGAACUAGUGGAUCCCCCGGCGCCCGGCGGCUCGAGCCCGGGUAAGUGUCAAUAGUCUGCAUGCCGCCGGGCGCCAUGCCUGCAGGUCGACUCUAGAAAACAUG", "values": [
      {"measurement": "binding signal", "setting": "PUM1 PUF domain R5-RMT", "value": "3.58 log2 enrichment (interaction score)"},
      {"measurement": "binding signal", "setting": "PUM1 PUF domain R5-QSR", "value": "4.21 log2 enrichment (interaction score)"}
    ]},
    {"sequence": "GGCUAGAACUAGUGGAUCCCCCGGCGCCCGGCGGCUCGAGCCCGGGUAAGUGUAAAGAGUCUGCAUGCCGCCGGGCGCCAUGCCUGCAGGUCGACUCUAGAAAACAUG", "values": [
      {"measurement": "binding signal", "setting": "PUM1 PUF domain R2-RHE", "value": "3.71 log2 enrichment (interaction score)"}
    ]}
  ]
}
